Laboratory results as given in PubChem BioAssay AID1159580 (chemical genetic matrix, 2015).
Several values for one entry are separate records, joined by “and”; a condition that tells them apart may be missing. Equal values may be shown once. About 2,000 (36%) of roughly 5,500 compounds were called active. About 18% were inconclusive and are not listed. Rule as the data show it: active = normalized growth mostly below about 0.91 (no sharp cut-off); inconclusive = no clear call, values can overlap the other calls; inactive = mostly above about 0.92. The list shows a part of the results.

Assay: chemical genetic growth profiling, strain panel (AID 1159580);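 also: tested at 20 µM; growth read once vehicle control cultures reached saturation at 30 °C; 1 = growth at the plate median or of vehicle wells; lower values mean less growth of the strain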
Details: S. cerevisiae deletion strains, growth OD
[1] = locus YBR021W, strain FUR4, stronger effect = lower value
[2] = locus YBR229C, strain ROT2, stronger effect = lower value
[3] = locus YCL029C, strain bik1, stronger effect = lower value
[4] = locus YDL035C, strain GPR1, stronger effect = lower value
[5] = locus YDL074C, strain BRE1, stronger effect = lower value
[6] = locus YDL101C, strain DUN1, stronger effect = lower value
[7] = locus YDL185W, strain tfp1, stronger effect = lower value
[8] = locus YDL192W, strain arf1, stronger effect = lower value
[9] = locus YDR101C, strain arx1, stronger effect = lower value
[10] = locus YDR162C, strain NBP2, stronger effect = lower value
[11] = locus YDR318W, strain mcm21, stronger effect = lower value
[12] = locus YDR388W, stronger effect = lower value
[13] = locus YDR502C, strain sam2, stronger effect = lower value
[14] = locus YER110C, stronger effect = lower value
[15] = locus YER155C, strain BEM2, stronger effect = lower value
[16] = locus YER167W, strain BCK2, stronger effect = lower value
[17] = locus YGL078C, strain dbp3, stronger effect = lower value
[18] = locus YGL086W, strain mad1, stronger effect = lower value
[19] = locus YGL248W, strain PDE1, stronger effect = lower value
[20] = locus YGR135W, strain pre9, stronger effect = lower value
[21] = locus YGR252W, strain gcn5, stronger effect = lower value
[22] = locus YHR030C, strain SLT2, stronger effect = lower value
[23] = locus YHR079C, strain IRE1 (second series), stronger effect = lower value
[24] = locus YHR079C, strain IRE1, stronger effect = lower value
[25] = locus YHR094C, strain hxt1, stronger effect = lower value
[26] = locus YHR129C, strain ARP1, stronger effect = lower value
[27] = locus YHR200W, strain rpn10, stronger effect = lower value
[28] = locus YIL066C, strain RNR3, stronger effect = lower value
[29] = locus YIL073C, strain SPO22, stronger effect = lower value
[30] = locus YIL125W, strain kgd1, stronger effect = lower value
[31] = locus YIR030C, strain dcg1, stronger effect = lower value
[32] = locus YJL095W, strain BCK1, stronger effect = lower value
[33] = locus YJL134W, strain LCB3, stronger effect = lower value
[34] = locus YJL168C, strain set2, stronger effect = lower value
[35] = locus YJL187C, strain SWE1 (second series), stronger effect = lower value
[36] = locus YJR066W, strain TOR1, stronger effect = lower value
[37] = locus YKL009W, strain mrt4, stronger effect = lower value
[38] = locus YKL068W, stronger effect = lower value
[39] = locus YKL085W, strain MDH1 (second series), stronger effect = lower value
[40] = locus YKL085W, strain MDH1, stronger effect = lower value
[41] = locus YKR001C, strain vps1, stronger effect = lower value
[42] = locus YLR039C, strain RIC1, stronger effect = lower value
[43] = locus YLR058C, strain SHM2, stronger effect = lower value
[44] = locus YLR102C, strain apc9, stronger effect = lower value
[45] = locus YLR113W, strain HOG1, stronger effect = lower value
[46] = locus YLR262C, strain YPT6, stronger effect = lower value
[47] = locus YLR268W, strain sec22, stronger effect = lower value
[48] = locus YLR371W, strain rom2, stronger effect = lower value
[49] = locus YLR418C, strain cdc73, stronger effect = lower value
[50] = locus YML016C, strain PPZ1, stronger effect = lower value
[51] = locus YML032C, strain rad52, stronger effect = lower value
[52] = locus YML124C, strain tub3, stronger effect = lower value
[53] = locus YMR078C, strain ctf18, stronger effect = lower value
[54] = locus YMR223W, strain ubp8, stronger effect = lower value
[55] = locus YMR307W, strain GAS1, stronger effect = lower value
[56] = locus YNL067W, strain RPL9B, stronger effect = lower value
[57] = locus YNL183C, strain NPR1, stronger effect = lower value
[58] = locus YNL233W, strain BNI4, stronger effect = lower value
[59] = locus YNL250W, strain rad50, stronger effect = lower value
[60] = locus YNL271C, strain bni1, stronger effect = lower value
[61] = locus YNL298W, strain CLA4, stronger effect = lower value
[62] = locus YNL307C, strain MCK1, stronger effect = lower value
[63] = locus YNR052C, strain pop2, stronger effect = lower value
[64] = locus YOL147C, strain pex11, stronger effect = lower value
[65] = locus YOR061W, strain CKA2, stronger effect = lower value
[66] = locus YOR069W, strain VPS5, stronger effect = lower value
[67] = locus YOR136W, strain idh2, stronger effect = lower value
[68] = locus YOR144C, strain elg1, stronger effect = lower value
[69] = locus YOR184W, strain ser1, stronger effect = lower value
[70] = locus YOR231W, strain MKK1, stronger effect = lower value
[71] = locus YOR316C, strain cot1, stronger effect = lower value
[72] = locus YPL256C, strain CLN2, stronger effect = lower value
[73] = locus YPR119W, strain clb2, stronger effect = lower value
[74] = locus YPR141C, strain kar3, stronger effect = lower value
[75] = locus YPR163C, strain tif3, stronger effect = lower value
[76] = locus YPR167C, strain met16, stronger effect = lower value
[77] = strain wtn01, stronger effect = lower value

Measured: normalized growth

C[C@H]1OC(O[C@H]2[C@@H](O)CC(O[C@H]3[C@@H](O)C[C@H](O[C@H]4CC[C@]5(C)C6CC[C@]7(C)[C@@H](C8=CC(=O)OC8)[C@@H](O)C[C@]7(O)[C@@H]6CC[C@@H]5C4)O[C@@H]3C)O[C@@H]2C)C[C@H](O)C1O (stereo not given in full)
inactive: [1] 0.986 | [2] 1.01 | [3] 0.989 | [4] 0.992 | [5] 1.01 | [6] 1 | locus YDL134C, strain PPH21, stronger effect = lower value 1.01 | [7] 0.981 | [8] 0.988 | [9] 0.991 | locus YDR150W, strain NUM1, stronger effect = lower value 1.02 | [10] 1 | [11] 1.01 | [12] 0.999 | [13] 0.987 | locus YEL061C, strain CIN8, stronger effect = lower value 0.999 | [14] 0.986 | [15] 0.985 | [16] 0.99 | [17] 0.981 | [18] 0.965 | [19] 1.01 | [20] 1.01 | locus YGR229C, strain SMI1, stronger effect = lower value 0.998 | [21] 1.02 | [22] 1 and 1.03 | [23] 0.998 | [24] 1.03 | [25] 0.989 | [26] 0.999 | [27] 1 | [28] 1 | [29] 1.01 | [30] 0.981 | [31] 0.989 | [32] 1.01 and 1 | [33] 1 | [34] 0.996 | [35] 1.02 | locus YJR043C, strain POL32, stronger effect = lower value 1.01 | [36] 0.965 | [37] 0.927 | [38] 0.994 | [39] 0.988 | [40] 0.988 | [41] 0.986 | [42] 1.06 | [43] 1 | [44] 0.99 | [45] 0.975 | [46] 1.04 | [47] 0.99 | locus YLR330W, strain CHS5, stronger effect = lower value 0.994 | locus YLR342W, strain FKS1 (second series), stronger effect = lower value 1.02 | [48] 0.989 | [49] 0.998 | [50] 1.01 | [51] 1.01 | [52] 1 | [53] 1 | [54] 1.01 | locus YMR263W, strain SAP30, stronger effect = lower value 1.01 | [55] 1.05 | [56] 1.01 | [57] 0.989 | [58] 0.995 | [59] 0.983 | [60] 0.99 | [61] 0.989 | [62] 0.993 | locus YNL322C, strain KRE1, stronger effect = lower value 1.01 | [63] 0.999 | locus YOL012C, strain htz1 1.48 | [64] 0.984 | [65] 1.01 | [66] 0.995 | [67] 0.98 | [68] 0.995 | [69] 0.983 | [70] 0.995 | [71] 0.994 | [72] 1.03 | [73] 0.996 | [74] 0.99 | [75] 0.995 | [76] 0.994 | [77] 0.98

CC12CCC3C(CCC4(O)CC(O)CCC34/C=N/NC(N)=O)C1(O)CCC2C1=CC(=O)OC1 (stereo not given)
inactive: [1] 1.05 | [2] 1.02 | [3] 0.999 | [4] 1.05 | [5] 1.05 | [6] 1.01 | [7] 0.998 | [8] 1.01 | [9] 1.01 | [10] 1.02 | [11] 0.985 | [12] 0.985 | [13] 0.974 | [14] 0.963 | [15] 1 | [16] 1.02 | [17] 0.983 | [18] 0.991 | [19] 1 | locus YGR078C, strain PAC10, stronger effect = lower value 0.991 | [20] 0.957 | [21] 0.98 | [22] 1.01 | [23] 0.988 | [25] 0.979 | [26] 1.01 | [27] 0.994 | [28] 1.04 | [29] 1.01 | [30] 0.992 | [31] 0.994 | [32] 1 | [33] 1.01 | [34] 0.991 | [35] 0.999 | [37] 1.03 | [38] 0.987 | [39] 0.994 | [40] 0.994 | [41] 0.996 | [42] 1.06 | [43] 1.02 | [44] 0.985 | [46] 1.05 | [47] 1.02 | [48] 0.994 | [49] 0.975 | [50] 1.02 | [51] 1 | [52] 0.986 | [53] 0.981 | [54] 0.975 | [55] 1.08 | [56] 0.986 | locus YNL153C, strain GIM3, stronger effect = lower value 0.991 | [58] 0.987 | [59] 0.985 | [60] 0.994 | [61] 0.983 | [62] 0.986 | [63] 0.98 | locus YOL012C, strain htz1 1.29 | [64] 0.986 | [65] 1.04 | [66] 1 | [67] 0.98 | [68] 0.989 | [69] 1.03 | [71] 0.987 | locus YPL241C, strain CIN2, stronger effect = lower value 1.01 | [73] 0.983 | [74] 0.994 | [75] 0.989 | [76] 0.978 | [77] 1.01

COC1C(O)C(C)OC(O[C@H]2CC[C@]3(C=O)C4C(CC[C@]3(O)C2)[C@@]2(O)CC[C@H](C3=CC(=O)OC3)[C@@]2(C)C[C@H]4O)C1O (stereo not given in full)
inactive: [22] 1.07 | [24] 1.08 | [32] 1.04 | [36] 0.979 | [45] 0.968 | [57] 0.988 | [70] 1.01 | [72] 1.12
